Measured values reported in PubChem BioAssay (NCI).
The panel holds about 83,000 compounds, 20% with a hit somewhere; the sample as a whole holds those more often.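 Note: values are percent growth. 100 is the growth of untreated cells, values between 100 and 0 indicate rising inhibition; between -100 and 0 indicates cell death.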 Calls of active or inactive are those of the source. How the source made its calls: active means growth percent below 10; inactive means the rest.

How the values were obtained:
Assay in all cases: NCI-60 one-dose screen, 48 h (100 = growth as untreated, 0 = no growth, -100 = all killed)
Settings in all cases: 10 µM unless noted
[1] = test system: NCI-H23 lung
[2] = test system: NCI-H226 lung
[3] = test system: NCI-H322M lung
[4] = test system: HOP-62 NSCLC
[5] = test system: NCI-H460 lung
[6] = test system: HOP-92 NSCLC
[7] = test system: A549/ATCC NSCLC
[8] = test system: 786-0 renal
[9] = test system: COLO 205 colon
[10] = test system: DU-145 prostate
[11] = test system: K-562 leukemia
[12] = test system: MALME-3M melanoma
[13] = test system: MDA-MB-231 breast
[14] = test system: RXF 393 renal
[15] = test system: SF-268 CNS
[16] = test system: SF-295 CNS
[17] = test system: SF-539 CNS
[18] = test system: UACC-257 melanoma
[19] = test system: M14 melanoma

Measured: growth

COc1cccc(/C=C/C(=O)Nc2cc(OC)c3c(c2)OCO3)c1
inactive: [1] 97.1% | [2] 99.2% | [3] 102% | [4] 99.7% | [5] 100% | [6] 86.5% | [7] 98.3% | [8] 91.3% | [9] 109% | [10] 94.7% | [11] 92.1% | [12] 96.4% | [13] 83.5% | [14] 103% | [15] 98.2% | [16] 89.8% | [17] 111% | [18] 96.8% | [19] 104%

C=C[C@@H]1C[C@@H]2Cc3cc(F)ccc3N1O2
inactive: [1] 103% | [2] 120% | [3] 137% | [4] 102% | [5] 112% | [6] 105% | [7] 95.3% | [8] 111% | [9] 123% | [10] 112% | [11] 95.7% | [12] 170% | [13] 112% | [14] 115% | [15] 106% | [16] 112% | [17] 107% | [18] 93.8% | [19] 120%

O=C(Nc1cccc(-n2cc(-c3ccncc3)c(-c3ccc(Cl)c(O)c3)n2)c1)Nc1ccc(Cl)c(C(F)(F)F)c1
inactive: [3] 24.7%
active: [1] -25.8% | [2] 3.43% | [4] -17% | [5] -43.7% | [6] -30.7% | [7] -21.3% | [8] 4.7% | [9] -60.2% | [10] -17% | [11] -20.8% | [12] -16.6% | [13] -36.4% | [14] -76% | [15] -34.5% | [17] -26.1% | [18] -54% | [19] -25.5%

Cc1ccc(S(=O)(=O)NCCNc2nccc(-c3c(-c4ccc(O)cc4)nc4sccn34)n2)cc1
inactive: [1] 95.1% | [2] 98.8% | [3] 110% | [4] 113% | [5] 106% | [6] 101% | [7] 94.1% | [8] 97.3% | [9] 104% | [10] 102% | [11] 81.7% | [12] 95.6% | [13] 97.7% | [14] 92.2% | [15] 95.6% | [17] 107% | [18] 108% | [19] 93.3%

CCCCC(CC)OC(=O)C(Br)CC (centres undefined)
inactive: [1] 92.7% | [2] 108% | [3] 101% | [4] 111% | [5] 109% | [6] 95.8% | [7] 103% | [8] 98.4% | [9] 111% | [10] 107% | [11] 83.8% | [12] 99.9% | [13] 112% | [14] 114% | [15] 98.1% | [16] 97.5% | [17] 98.7% | [18] 104% | [19] 101%

CCN(CC)c1ccc(N=O)cc1
inactive: [1] 81.7% | [2] 101% | [3] 87.7% | [4] 91.8% | [5] 58.9% | [6] 51.9% | [7] 59.7% | [8] 91.8% | [9] 13.9% | [10] 80.9% | [11] 23.5% | [12] 71.1% | [13] 47.4% | [14] 72.5% | [15] 59.1% | [16] 92.7% | [17] 77.2% | [18] 33.2% | [19] 75.3%

C=C[C@@H]1C[C@H](O)Cc2ccccc2N1
inactive: [1] 104% | [2] 111% | [3] 125% | [4] 99.2% | [5] 107% | [6] 137% | [7] 95.4% | [8] 112% | [9] 117% | [10] 115% | [12] 113% | [13] 101% | [14] 120% | [15] 107% | [16] 109% | [17] 101% | [18] 104% | [19] 108%

O=[N+]([O-])c1cccc(-c2nc3sccn3c2-c2ccnc(NCCCNS(=O)(=O)c3ccc(Cl)cc3)n2)c1
inactive: [1] 42.8% | [2] 44.2% | [3] 78.5% | [4] 84% | [5] 57.4% | [6] 67.2% | [7] 43.1% | [8] 78.7% | [9] 49.2% | [10] 64.2% | [11] 26.6% | [12] 62.8% | [13] 70.8% | [14] 77.9% | [15] 69.7% | [16] 37.2% | [17] 84.9% | [18] 47.7% | [19] 47%
